Experimental data from PubChem BioAssay (EPA / NIEHS).
Results filed as inconclusive are left out. The source made the active and inactive calls. Rule for the calls: active = hit-call score of the fitted dose curve at least 0.9, where 1 is the maximum; inconclusive = response in the unintended direction; inactive = score below 0.9.

Tests used:
[1] = ACEA_AR_agonist_AUC_viability: ACEA Biosciences xCELLigence Real-Time Cell Analysis on Androgen Receptor Agonism for Viability (AID 2283775);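 for AC50: viability read 80 hours after compound addition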
How it was run: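 Real-time impedance tracking of 22Rv1 growth, readings every 5 min for 5 h then hourly; area-under-curve viability endpoint at 80 hours, relative to DMSO. Compounds at eight concentrations, 1:4 steps, top 100 uM, n = 2.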

[2] = ACEA_AR_antagonist_AUC_viability: ACEA Biosciences xCELLigence Real-Time Cell Analysis on Androgen Receptor Antagonism for Viability (AID 2283776);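 note: 22Rv1 human prostate cancer cells growing on impedance electrode plates; hits lower the growth signal relative to DMSO meaning cytotoxicity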
How it was run: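 Impedance read-out (RT-CES): area under growth curve at 80 h post-dose, loss of signal scored vs DMSO baseline. 22Rv1 cells; 8-pt 1:4 series, top 100 uM final, ≤0.5% DMSO; biological duplicate.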

[3] = biological target: Luciferin 4-monooxygenase (Photinus pyralis) (UniProt P08659); assay: CCTE_Simmons_QuantiLum_inhib_2: CCTE's Firefly Luciferase Inhibition Assay, Simmons Lab (AID 2283767)
Sequence of Luciferin 4-monooxygenase (Photinus pyralis) (P08659 whole entry, looked up): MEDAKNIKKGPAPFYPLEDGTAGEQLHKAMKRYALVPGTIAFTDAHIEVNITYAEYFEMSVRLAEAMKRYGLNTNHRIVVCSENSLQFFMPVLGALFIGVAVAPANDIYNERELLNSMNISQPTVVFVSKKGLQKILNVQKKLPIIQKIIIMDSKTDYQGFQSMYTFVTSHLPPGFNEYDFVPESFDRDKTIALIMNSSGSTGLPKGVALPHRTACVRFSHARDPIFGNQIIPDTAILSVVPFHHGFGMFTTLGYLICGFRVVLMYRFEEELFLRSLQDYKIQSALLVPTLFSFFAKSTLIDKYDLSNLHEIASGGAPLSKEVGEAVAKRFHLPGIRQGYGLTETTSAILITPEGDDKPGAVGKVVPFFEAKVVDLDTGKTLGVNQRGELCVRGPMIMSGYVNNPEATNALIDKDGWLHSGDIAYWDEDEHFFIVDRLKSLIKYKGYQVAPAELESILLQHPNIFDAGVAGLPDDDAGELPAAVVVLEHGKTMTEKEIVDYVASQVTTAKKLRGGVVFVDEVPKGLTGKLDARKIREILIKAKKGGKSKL
How it was run: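 Cell-free recombinant firefly luciferase (5 ng/well) in 200mM potassium phosphate with 1 mg/ml BSA, 30 min at 37C with 8 concentrations from 5 nM to 87.5 uM [final], 0.5% DMSO. Luminescence read after D-luciferin (150uM)/dATP (147uM) reagent injection, pH 7.8; triplicates.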

[4] = ACEA_ER_AUC_viability: ACEA Biosciences xCELLigence Real-Time Cell Analysis on Estrogen Receptor Agonism for Viability (AID 2283782);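 note: continuous compound exposure with impedance area under curve over 80 h; hit means loss of impedance signal meaning reduced cell growth or viability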
How it was run: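 T47D cells preconditioned in phenol red-free RPMI with charcoal-stripped FBS, then dosed with 8-point 1:4 series from 100 uM (up to 0.5% DMSO). Impedance monitored up to ~80 h; area-under-curve loss versus DMSO taken as viability.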

[5] = biological target: zebrafish Estrogen Receptor (ESR1), esr1 (gene 259252) (UniProt P57717); assay: ATG_zfER1_XSP1: Attagene TRANS-FACTORIAL Multi-Species (XSP1) HepG2 Assay for zebrafish Estrogen Receptor (ESR1) (AID 2283772)
Sequence of zebrafish Estrogen Receptor (ESR1), esr1 (gene 259252) (P57717 whole entry, looked up, the tested form may be a part): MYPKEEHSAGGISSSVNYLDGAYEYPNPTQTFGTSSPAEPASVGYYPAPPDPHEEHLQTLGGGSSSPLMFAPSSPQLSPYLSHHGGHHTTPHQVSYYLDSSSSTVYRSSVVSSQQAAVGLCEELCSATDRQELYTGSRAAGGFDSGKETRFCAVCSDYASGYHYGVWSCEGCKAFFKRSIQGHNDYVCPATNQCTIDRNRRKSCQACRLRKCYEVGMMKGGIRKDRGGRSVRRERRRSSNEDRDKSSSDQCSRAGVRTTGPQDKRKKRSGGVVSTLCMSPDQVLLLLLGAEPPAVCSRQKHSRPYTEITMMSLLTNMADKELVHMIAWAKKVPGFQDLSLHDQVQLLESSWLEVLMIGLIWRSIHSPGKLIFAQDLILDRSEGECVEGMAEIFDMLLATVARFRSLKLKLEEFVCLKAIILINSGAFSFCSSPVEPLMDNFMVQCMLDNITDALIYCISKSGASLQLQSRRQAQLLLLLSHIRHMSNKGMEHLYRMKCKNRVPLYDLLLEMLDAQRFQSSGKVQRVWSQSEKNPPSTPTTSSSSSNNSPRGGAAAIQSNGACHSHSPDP
How it was run: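 HepG2 cells were transiently transfected with multiplexed GAL4-UAS reporter units driven by chimeric NR-GAL4 proteins, dosed for 24 h with 3 nM 6-alpha-fluorotestosterone present, and reporter mRNA quantified by RT-PCR and capillary electrophoresis versus DMSO.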

[6] = tested on: zebrafish Estrogen Receptor (ESR2B), gene 317733; assay: ATG_zfER2b_XSP1: Attagene TRANS-FACTORIAL Multi-Species (XSP1) HepG2 Assay for zebrafish Estrogen Receptor (ESR2B) (AID 2283773)
How it was run: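 HepG2 cells transiently transfected with GAL4-UAS reporter units for chimeric zebrafish ER2b-Gal4, with 3 nM 6-alpha-fluorotestosterone present; reporter mRNA measured 24 h after dosing by RT-PCR and capillary electrophoresis, gain versus DMSO.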

[7] = tested on: frog Estrogen Receptor (ESR2), gene 100174814; assay: ATG_frER2_XSP1: Attagene TRANS-FACTORIAL Multi-Species (XSP1) HepG2 Assay for frog Estrogen Receptor (ESR2) (AID 2283774)
How it was run: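 HepG2 cells transiently transfected with GAL4-UAS reporter units expressing chimeric frog ER-Gal4; 3 nM 6-alpha-fluorotestosterone present. After 24 h dosing, reporter mRNA quantified by RT-PCR and capillary electrophoresis; gain-of-signal fitted relative to DMSO.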

[8] = tested on: frog Estrogen Receptor (ESR1), gene 398734; assay: ATG_frER1_XSP1: Attagene TRANS-FACTORIAL Multi-Species (XSP1) HepG2 Assay for frog Estrogen Receptor (ESR1) (AID 2283777)
How it was run: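 HepG2 cells transiently transfected with frog ER–GAL4 chimera and GAL4-UAS reporter, with 3 nM 6-alpha-fluorotestosterone present; 24 h dosing, reporter mRNA quantified by RT-PCR and capillary electrophoresis, gain of signal versus DMSO.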

[9] = tested on: zebrafish Estrogen Receptor (ESR2A), gene 317734; assay: ATG_zfER2a_XSP1: Attagene TRANS-FACTORIAL Multi-Species (XSP1) HepG2 Assay for zebrafish Estrogen Receptor (ESR2A) (AID 2283778)
How it was run: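 HepG2 cells transiently transfected with GAL4-UAS reporter units driven by a zebrafish ESR2A–Gal4 chimera; 24 h compound exposure with 3 nM 6-alpha-fluorotestosterone present. Reporter mRNA measured by RT-PCR with fluorescent capillary electrophoresis, fitted positive versus DMSO.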

[10] = biological target: chicken Estrogen Receptor (ESR1), ESR1 (gene 396099) (UniProt P06212); assay: ATG_chERa_XSP1: Attagene TRANS-FACTORIAL Multi-Species (XSP1) HepG2 Assay for chicken Estrogen Receptor (ESR1) (AID 2283779)
Sequence of chicken Estrogen Receptor (ESR1), ESR1 (gene 396099) (P06212 whole entry, looked up, the tested form may be a part): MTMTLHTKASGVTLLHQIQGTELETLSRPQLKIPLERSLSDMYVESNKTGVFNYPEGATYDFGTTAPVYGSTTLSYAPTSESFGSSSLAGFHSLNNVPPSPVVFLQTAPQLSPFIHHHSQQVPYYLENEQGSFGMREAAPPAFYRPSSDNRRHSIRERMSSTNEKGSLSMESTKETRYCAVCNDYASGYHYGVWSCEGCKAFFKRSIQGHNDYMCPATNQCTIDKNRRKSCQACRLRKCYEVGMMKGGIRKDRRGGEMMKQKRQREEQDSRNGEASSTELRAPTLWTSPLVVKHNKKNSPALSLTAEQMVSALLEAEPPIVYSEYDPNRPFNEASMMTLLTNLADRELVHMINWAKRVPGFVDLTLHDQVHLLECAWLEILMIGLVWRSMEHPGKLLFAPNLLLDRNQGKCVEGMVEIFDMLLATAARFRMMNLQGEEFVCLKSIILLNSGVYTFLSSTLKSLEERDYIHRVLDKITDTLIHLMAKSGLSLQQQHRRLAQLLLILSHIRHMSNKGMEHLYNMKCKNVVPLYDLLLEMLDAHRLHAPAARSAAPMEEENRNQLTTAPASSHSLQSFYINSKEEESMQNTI
How it was run: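 HepG2 cells transiently transfected with GAL4-UAS reporter units for chimeric chicken ERα-Gal4, dosed 24 h with 3 nM 6-alpha-fluorotestosterone present. Reporter mRNA by RT-PCR and capillary electrophoresis; gain-of-signal fit versus DMSO.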

[11] = biological target: Estrogen receptor (Homo sapiens) (UniProt P03372); assay: ATG_hERa_XSP1: Attagene TRANS-FACTORIAL Multi-Species (XSP1) HepG2 Assay for human Estrogen Receptor (ESR1) (AID 2283780)
Sequence of Estrogen receptor (Homo sapiens) (P03372 whole entry, looked up, the tested form may be a part): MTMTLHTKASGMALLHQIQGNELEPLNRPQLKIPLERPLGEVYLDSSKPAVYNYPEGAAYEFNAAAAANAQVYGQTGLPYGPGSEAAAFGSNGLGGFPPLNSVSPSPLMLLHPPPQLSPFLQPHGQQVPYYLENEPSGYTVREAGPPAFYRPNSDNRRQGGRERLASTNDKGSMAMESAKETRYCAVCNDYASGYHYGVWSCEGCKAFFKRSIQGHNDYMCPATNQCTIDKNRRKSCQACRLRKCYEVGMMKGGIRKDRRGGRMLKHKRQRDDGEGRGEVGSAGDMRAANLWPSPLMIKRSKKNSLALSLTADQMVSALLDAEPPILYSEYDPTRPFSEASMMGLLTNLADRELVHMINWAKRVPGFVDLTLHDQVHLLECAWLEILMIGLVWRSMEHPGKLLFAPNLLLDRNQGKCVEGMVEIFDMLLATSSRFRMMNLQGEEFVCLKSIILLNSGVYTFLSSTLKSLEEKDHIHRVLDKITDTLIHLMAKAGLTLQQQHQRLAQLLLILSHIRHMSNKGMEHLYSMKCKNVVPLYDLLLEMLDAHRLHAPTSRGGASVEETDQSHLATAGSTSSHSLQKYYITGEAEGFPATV
How it was run: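 HepG2 cells transiently transfected with GAL4-UAS reporter units and chimeric NR-Gal4 constructs; 24 h after dosing, reporter mRNA quantified by RT-PCR and capillary electrophoresis. Medium contained 3 nM 6-alpha-fluorotestosterone; activity fitted as gain-of-signal versus DMSO.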

[12] = tested on: turtle Estrogen Receptor (ESR1), gene 101933533; assay: ATG_trERa_XSP1: Attagene TRANS-FACTORIAL Multi-Species (XSP1) HepG2 Assay for turtle Estrogen Receptor (ESR1) (AID 2283781)
How it was run: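 Turtle ERa as a GAL4 chimera in transiently transfected HepG2 cells; reporter mRNA quantified 24 h after dosing by RT-PCR and capillary electrophoresis. 3 nM 6-alpha-fluorotestosterone present; gain of signal versus DMSO.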

AR (gene 367) [13] = biological target: AR (gene 367) (UniProt P10275); assay: ACEA_AR_agonist_80hr: ACEA Biosciences xCELLigence Real-Time Cell Analysis on Androgen Receptor Agonism for Proliferation (AID 2283783);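 note: hits increase impedance growth signal above DMSO baseline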
Sequence of AR (gene 367) (P10275 whole entry, looked up): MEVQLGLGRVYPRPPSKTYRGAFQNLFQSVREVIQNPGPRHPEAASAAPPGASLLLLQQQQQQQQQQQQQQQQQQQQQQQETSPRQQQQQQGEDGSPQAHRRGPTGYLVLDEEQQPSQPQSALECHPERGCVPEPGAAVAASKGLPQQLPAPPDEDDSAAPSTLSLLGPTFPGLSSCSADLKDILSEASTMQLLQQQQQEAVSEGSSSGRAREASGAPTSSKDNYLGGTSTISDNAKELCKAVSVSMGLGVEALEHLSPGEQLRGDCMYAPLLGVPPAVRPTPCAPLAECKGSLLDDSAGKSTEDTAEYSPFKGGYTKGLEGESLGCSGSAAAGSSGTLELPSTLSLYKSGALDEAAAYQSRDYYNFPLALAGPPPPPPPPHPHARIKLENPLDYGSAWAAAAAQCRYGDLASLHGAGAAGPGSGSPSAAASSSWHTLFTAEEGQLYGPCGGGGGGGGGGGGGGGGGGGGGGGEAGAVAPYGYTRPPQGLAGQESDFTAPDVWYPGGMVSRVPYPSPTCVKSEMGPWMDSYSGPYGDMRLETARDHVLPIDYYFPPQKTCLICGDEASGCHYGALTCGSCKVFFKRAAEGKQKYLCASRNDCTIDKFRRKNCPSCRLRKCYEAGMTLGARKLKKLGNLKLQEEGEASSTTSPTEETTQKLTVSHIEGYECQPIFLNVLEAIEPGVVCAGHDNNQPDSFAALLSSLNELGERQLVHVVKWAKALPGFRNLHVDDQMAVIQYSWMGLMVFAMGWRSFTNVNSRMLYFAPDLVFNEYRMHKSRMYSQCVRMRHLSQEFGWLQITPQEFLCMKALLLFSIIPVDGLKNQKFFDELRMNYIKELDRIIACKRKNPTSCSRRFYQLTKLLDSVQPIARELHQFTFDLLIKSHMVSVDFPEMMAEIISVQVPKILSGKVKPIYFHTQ
How it was run: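 Proliferation of 22Rv1 prostate cancer cells tracked by electrical impedance, endpoint taken at 80 hours after dosing. Eight-point 1:4 dilutions from 100 uM maximum final, duplicate; testosterone and MG132 as positive controls, assay media as negative.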

AR (gene 367) [14] = biological target: AR (gene 367) (UniProt P10275); assay: ACEA_AR_antagonist_80hr: ACEA Biosciences xCELLigence Real-Time Cell Analysis on Androgen Receptor Antagonism for Proliferation (AID 2283787);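 note: 22Rv1 human prostate cancer cells with growth followed by electrical impedance; hits lower the impedance growth signal relative to DMSO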
How it was run: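 22Rv1 cells in assay medium, growth tracked by electrical impedance; compounds eight-point 1:4 dilutions from 100 uM final, duplicate plates. Endpoint at 80 h; loss of signal versus DMSO.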

[15] = STM_H9_NormalizedViability: Cytotoxicity Assessment at 120 hours in the Stemina devTOX quickPredict H9 human embryonic stem cell (hESC)-based Assay (AID 2283784)
How it was run: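 Pluripotent H9 hESCs were exposed, with chemical and media replaced every 24 h. Viability was read by CellTiter-Fluor fluorescence, background-corrected and normalized to the 0.1% DMSO neutral control per plate. Loss of signal was fitted.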

[16] = tested on: chicken Androgen Receptor (AR), gene 422165; assay: ATG_chAR_XSP1: Attagene TRANS-FACTORIAL Multi-Species (XSP1) HepG2 Assay for chicken Androgen Receptor (AR) (AID 2283768)
How it was run: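 HepG2 cells transiently transfected with multiplexed GAL4-UAS reporter units expressing chimeric chicken AR-Gal4; 3 nM 6-alpha-fluorotestosterone for partial AR stimulation; 24 h after dosing, reporter mRNA by RT-PCR and capillary electrophoresis, gain-of-signal versus DMSO.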

[17] = tested on: turtle Androgen Receptor (AR), gene 101947425; assay: ATG_trAR_XSP1: Attagene TRANS-FACTORIAL Multi-Species (XSP1) HepG2 Assay for turtle Androgen Receptor (AR) (AID 2283786)
How it was run: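 HepG2 cells transiently transfected with a turtle AR–GAL4 chimera and GAL4-UAS reporter, co-treated with 3 nM 6-alpha-fluorotestosterone for partial stimulation. Reporter mRNA is quantified at 24 h by RT-PCR and capillary electrophoresis, gain-of-signal versus DMSO.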

Measured: AC50

COCC(C)N(C(=O)CCl)c1c(C)csc1C (configuration not stated)
active: [2] 33 µM
inactive: [1]

CC(C)=CC1C(C(=O)OCc2coc(Cc3ccccc3)c2)C1(C)C (configuration not stated)
active: [1] 46 µM | [2] 40.4 µM | [4] 84 µM
inactive: [3]

CN/C(=N\[N+](=O)[O-])NCc1cnc(Cl)s1
inactive: [1] | [2]

COP(=S)(OC)Oc1ccc([N+](=O)[O-])c(C)c1
active: [6] 74.4 µM | [7] 65.9 µM | [1] 87.3 µM | [2] 71.9 µM | [8] 48.9 µM | [10] 43.2 µM | [11] 36.7 µM | [12] 50.1 µM
inactive: [3] | [5] | [9] | [4]

CCOC(=O)C(C)OC(=O)c1cc(Oc2ccc(C(F)(F)F)cc2Cl)ccc1[N+](=O)[O-] (configuration not stated)
active: [1] 74 µM | [2] 50 µM

CCOP(=O)(OCC)Oc1nc(Cl)c(Cl)cc1Cl
inactive: [3] | AR (gene 367) [13]
active: [1] 72.4 µM | [2] 72.7 µM | [4] 68.3 µM | AR (gene 367) [14] 76 µM

CC1(C)CCC(=Cc2ccc(Cl)cc2)C1(O)Cn1cncn1 (configuration not stated)
active: [7] 56.6 µM | [10] 3.53 µM | [11] 3.95 µM | [12] 5.79 µM | AR (gene 367) [14] 13.1 µM
inactive: [5] | [1] | [2] | [8] | [9] | AR (gene 367) [13] | [15]

CCNP(=S)(OC)O/C(C)=C/C(=O)OC(C)C (configuration not stated)
inactive: [3] | [1] | [2] | [15]

O=P(O)(O)CCCl
inactive: [3] | [1] | [2] | [4]

CCOP(=S)(OCC)Oc1nc(Cl)n(C(C)C)n1
inactive: [3] | [1] | [2] | [15]

CCOc1nc(C(Cl)(Cl)Cl)ns1
inactive: [3] | [1] | [2] | [15]

O=c1n(Cl)c(=O)n(Cl)c(=O)n1Cl
inactive: [3] | [1] | [2]

Cc1cnc(C2=NC(C)(C(C)C)C(=O)N2)c(C(=O)O)c1 (configuration not stated)
inactive: [3] | [1] | [2] | AR (gene 367) [13] | AR (gene 367) [14]

Cc1c(COC(=O)[C@@H]2[C@H](/C=C(\Cl)C(F)(F)F)C2(C)C)cccc1-c1ccccc1
active: [6] 69.1 µM | [7] 100 µM | [1] 69.3 µM | [2] 31.4 µM | [8] 36.3 µM | [11] 21.8 µM | [12] 19.8 µM
inactive: [16] | [5] | [9] | [10] | [4] | [17]
